Measurements taken from PubChem BioAssay AID2685 (National Center for Advancing Translational Sciences (NCATS), 2010).
Among all 320,000 compounds or so, about 2,100 (0.66%) were called active. Roughly 53% stayed inconclusive and do not appear here. Calls come from the whole dose curve; as a rule, active = well fitted inhibition curve with a large enough effect in the signal ratio, with a control signal flat (not every such curve was filed as active); inconclusive = small, poorly fitted or top-dose-only effect, or effect the other way, or a change in a side signal; inactive = flat fitted curve, though single readings scatter; the % refers to the signal ratio. For the sample, actives were picked, then their nearest neighbours and some compounds at random.

assay: qHTS Assay for Lipid Storage Modulators in Drosophila S3 Cells; details: BODIPY lipid droplet fluorescence, 18-24 h, cells fed with added oleic acid; cell number change: measured here: cell count max response; series mostly up to 46.1 µM; lipid storage change, negative = inhibition: at the top concentration;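 for cell number change: cells counted by Cell Tracker Red CMTPX staining in the red channel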; for lipid storage change, negative = inhibition: % is set by controls: 0 for no effect and ±100 for the full control effect
In short: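 Drosophila S3 cells loaded with oleic acid (400 uM, as added) and compounds at several concentrations; lipid droplets imaged by 488-nm laser-scanning cytometry, 500–530 nm intensity and object ratio to cell channel. Percent activity normalized to 20 uM Triacsin C.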
Potency is the fitted concentration of half-maximal effect.

| SMILES | lipid storage change, negative = inhibition | cell number change | outcome | Potency |
| --- | --- | --- | --- | --- |
| CC(=O)Nc1cccc(C(=O)Nc2cccc3ncccc23)c1 | 34.5% (inactive) | -6.58% |  |  |
| COc1ccc(N2CCN(C(=O)NC34CC5CC(CC(C5)C3)C4)CC2)cc1 |  |  | inactive |  |
| O=C(Nc1cccc2ccccc12)c1onc2c1CCCC2 |  |  | inactive |  |
| CC(C)CNC(=O)NC(=O)COC(=O)C1CSC2(c3ccc(F)cc3)CCC(=O)N12 (stereo not given) |  | 5.71% | inactive |  |
| Cc1nn(-c2ccccc2)c2[nH]c(=O)c(CNCCN3CCOCC3)cc12 |  | -6.25% |  | 23.1 µM (active) |
| O=C(O)c1cccc(Nc2c([N+](=O)[O-])c(=O)oc3ccccc23)c1 |  | 3.37% | inactive |  |
| O=C(Cc1ccccc1[N+](=O)[O-])NCCc1ccc(F)cc1 | -14.2% (inactive) | 16.5% |  |  |
| CCS(=O)(=O)N1CCC(C(=O)NCc2ccc(OC)cc2OC)CC1 | -1.87% (inactive) | 16% |  |  |
| Cc1ccc(C(=O)Nc2ccc(C(=O)OCc3cc(=O)n4ccsc4n3)cc2)cc1 | 6.49% (inactive) | 10.6% |  |  |
| COc1ccc(C(CC(=O)O)NS(=O)(=O)c2ccc(C)cc2)cc1OC (stereo not given) |  | -5.13% | inactive |  |
| Cc1cc(C)cc(C(=O)N2CC(C)OC(C)C2)c1 (stereo not given) | -3.57% (inactive) | 20.2% |  |  |
| Cc1cc(C)cc(Nc2cnn(C34CC5CC(CC(CC(=O)O)(C5)C3)C4)c(=O)c2Cl)c1 |  | -2.34% |  | 18.4 µM (active) |
| O=C(NCc1ccccc1)C1C2C=CC3(CN(Cc4cccnc4)C(=O)C13)O2 (stereo not given) | -17.4% (inactive) | -20% |  |  |
| Cc1c(C(=O)N2CCCC2)sc(NC(=O)c2ccco2)c1C#N |  | -19.3% | inactive |  |
| O=C(Nc1ccc(F)cc1)N1CCCCCC1 | 11.9% (inactive) | 7.77% |  |  |
| CCOC(=O)c1ccc(NC(=O)Cn2nnc(-c3ccc(F)cc3)n2)cc1 |  | -3.44% | inactive |  |
| CC(C)c1nc(SCC(=O)N2CCOCC2)c2c(=O)n(C)c(=O)n(C)c2n1 | 8.15% [at 9.22 µM] (inactive) | 5.66% |  |  |
| CC(C)N(C(=O)c1ccc2nc(-c3ccccc3)c(-c3ccccc3)nc2c1)C(C)C |  | -9.21% |  | 1.64 µM (active) |
| N#C/C(=C\c1cccnc1)C(=O)Nc1ccccc1 | 16% (inactive) | -2.7% |  |  |
| Cc1ccsc1C(=O)N(C)CC(=O)Nc1ccccc1Br | 15.6% [at 0.0737 µM] (inactive) |  |  |  |
| O=C(N1CCCCC1)C12CC3CC(CC(C3)C1)C2 |  | -0.102% | inactive |  |
| CCOC(=O)c1nc(Nc2ccc(C(C)=O)cc2)c2ccccc2n1 | -4.14% (inactive) | -13.6% |  |  |
| CCN1CCN(Cc2ccc(NC(=O)c3ccc(C)c(NC(=O)N4CCNC4=O)c3)cc2C(F)(F)F)CC1 | 17.8% (inactive) | 25.7% |  |  |
| Fc1ccc(-n2ncc3c(SCc4cccnc4)ncnc32)cc1 |  | -12.6% |  | 23.1 µM (active) |

| SMILES | lipid storage change, negative = inhibition | cell number change | outcome | Potency |
| --- | --- | --- | --- | --- |
| COC(=O)Nc1c(C(=O)OC)cc(OC)c(OC)c1OC |  | -8.23% |  | 16.4 µM (active) |
| C=CCNC(=S)NNC(=O)C(CC(C)C)CC(C)O (stereo not given) | -5.62% (inactive) | 1.94% |  |  |
| Cc1ccc(CCNC(=O)CCNS(=O)(=O)c2ccc3c(c2)oc(=O)n3C)cc1 | 9.42% (inactive) | 0.906% |  |  |
| O=C(NCc1ccncc1)NC1CCCCC1 | 15.1% (inactive) | 5.51% |  |  |
| COCCCNC(=O)/C=C1\Sc2ccccc2N(Cc2ccccc2F)C1=O | 0.378% (inactive) | 12.6% |  |  |
| O=P(c1ccccc1)(c1ccccc1)C(O)c1ccncc1 (stereo not given) | 15.5% (inactive) | 15.4% |  |  |
| C#CCN(C(=O)c1ccc(OC)c(OC2CCN(C(C)C)CC2)c1)C1CCCCC1 | 14.3% (inactive) | 13.3% |  |  |
| CC(C)(C)N(Cc1ccccc1)C(=O)COC(=O)CNS(=O)(=O)c1ccc2ccccc2c1 | 4.49% (inactive) | -5.96% |  |  |
| COc1ccc(C(=O)Nc2ccc(C(F)(F)F)n(C)c2=O)cc1 | 16.1% (inactive) | 6.54% |  |  |
| CC(=O)N1CCc2cc(Br)cc(S(=O)(=O)NCCCN3CCC(C)CC3)c21 | -1.66% (inactive) | 6.06% |  |  |
| CN(C)N1C(=O)CC(C)(c2ccc([N+](=O)[O-])cc2)C1=O (stereo not given) | -2.1% (inactive) | -4.15% |  |  |
| CCOc1ncccc1C(=O)OCC(=O)N1CC(=O)Nc2ccccc21 |  |  | inactive |  |
| COc1ccc(Cn2nnc3c(=O)[nH]c(C4CCN(S(=O)(=O)c5ccc(C)cc5)CC4)nc32)cc1 |  | -52.1% |  | 13 µM (active) |
| COc1ccc(NC(C)=[N+](C)CCNS(=O)(=O)c2ccc(Cl)cc2)cc1 | 27.3% (inactive) |  |  |  |
| CCc1c(C)nc(N2CCN(c3ccccc3F)CC2)[nH]c1=O |  | 15.2% | inactive |  |
| O=C(COC(=O)c1cccc(C(=O)OCC(=O)NC2CCCCC2)n1)NC1CCCCC1 |  | -17.1% |  | 20.6 µM (active) |
| Oc1[nH]c2ccccc2c1N=Nc1ccc(F)cc1 |  | -4.65% |  | 20.6 µM (active) |
| O=C(Nc1ccc(NC(=O)c2ccc(Cl)c(S(=O)(=O)N3CCOCC3)c2)cc1)c1ccccc1 | 13.6% (inactive) |  |  |  |
| CCOc1ccc(C(C)=O)cc1CN1C(=O)NC2(CCCCC2C)C1=O (stereo not given) | 17.5% (inactive) | -2.29% |  |  |
| COC(=O)c1ccc(Cc2ccccc2)o1 |  | 0.155% |  | 25.9 µM (active) |
| CC1CN(C(=O)c2ccc(COc3ccccc3Br)o2)CC(C)O1 (stereo not given) | 15.9% (inactive) | 21.6% |  |  |
| COc1ccc(/C=C/c2nc(-c3ccccc3)cc(=O)[nH]2)cc1 |  | -10.9% | inactive |  |
| CC1(C)CC(=O)N(c2ccccc2)C1(C)O (stereo not given) |  | 6.8% |  | 0.164 µM (active) |
| N#C/C(=C\c1c(N2CCCCCC2)nc2ccccn2c1=O)C(=O)NC1CCS(=O)(=O)C1 (stereo not given) | 20.6% (inactive) |  |  |  |

| SMILES | lipid storage change, negative = inhibition | cell number change | outcome | Potency |
| --- | --- | --- | --- | --- |
| COc1ccc(N(C(=O)Cc2cccs2)C(C(=O)NC2CCCC2)c2ccncc2)cc1OC (stereo not given) |  | 16.1% | inactive |  |
| N#C/C(=C\c1ccc(-c2ccc(F)cc2)o1)C(=O)Nc1nc(-c2cccs2)cs1 | -27.8% (inactive) | -13% |  |  |
| COc1ccc(CN(CC(=O)NCc2ccc(F)cc2)C(=O)CCC(=O)Nc2cc(C)ccn2)cc1 |  | 6.52% |  | 23.1 µM (active) |
| COC(=O)c1ccc(COC(=O)c2cnccn2)cc1 | -2.39% (inactive) | 9.29% |  |  |
| Cc1c(OCC(=O)NCC2CCC(C(=O)O)CC2)ccc2c(-c3ccccc3)cc(=O)oc12 (stereo not given) | 6.37% (inactive) | 0.647% |  |  |
| CC(=O)Nc1cccc(NC(=O)c2cccc(OCc3ccccc3)c2)c1 | 8.52% (inactive) | -0.179% |  |  |
| Nc1nc2c(C(=O)N3CCOCC3)nnn2c2ccccc12 | 5.07% (inactive) | 6.42% |  |  |
| Cc1cc(C)cc(NC(=O)N2CCC(NC(=O)c3ccccc3C)CC2)c1 | 0.091% (inactive) | 4.64% |  |  |
| CC(=O)Nc1ccc(OCC(O)Cn2c3ccccc3c3ccccc32)c(C)c1 (stereo not given) | -3.13% (inactive) | -16.4% |  |  |
| CCCc1ccc(OCCNC(=O)C2CCCCC2)cc1 | 10.9% (inactive) | -6.51% |  |  |
| Cc1ccc(N(CC(O)CN2CCCC2)S(=O)(=O)c2ccc(C)cc2)cc1 (stereo not given) | -22.3% (inactive) | -13% |  |  |
| NC(=S)N/N=C\c1ccccc1OCc1ccccc1 | 8.29% (inactive) | 0.634% |  |  |
| COc1ccccc1N(C)S(=O)(=O)c1ccc(C(=O)O)cc1 | -19.5% (inactive) | -4.33% |  |  |
| Cc1cc(=O)oc2c(C)c(OCC(=O)N3CC[C@@]4(O)CCCC[C@H]4C3)ccc12 |  | 2.59% |  | 16.4 µM (active) |
| CCSCCc1nnc(NC(=O)Nc2cccc(C(F)(F)F)c2)s1 |  | -21.6% |  | 20.6 µM (active) |
| CCS(=O)(=O)N1CCN(S(=O)(=O)c2ccc(S(=O)(=O)NC3CC3)cc2)CC1 |  | 8.57% |  | 6.51 µM (active) |
| CC1(C(=O)OCc2cc(=O)n3cc(Br)ccc3n2)CC1(Cl)Cl (stereo not given) | 28.5% (inactive) | 20.1% |  |  |
| N#Cc1c(-c2ccc3c(c2)OCO3)cc[nH]c1=O | 14.1% (inactive) | 17.2% |  |  |
| COc1cc(NC(=O)Cc2ccccc2)ccc1NC(=O)c1ccccc1 |  | 5.29% |  | 23.1 µM (active) |
| COc1ccc(N=C2NC(=O)/C(=C/c3ccco3)S2)cc1 | -1.57% (inactive) | 15.8% |  |  |
| CC1CCCC(NC(=O)COC(=O)c2cccs2)C1C (stereo not given) |  | 0.184% | inactive |  |
| CC(C(=O)N1CCc2ccccc21)N1CCc2ccccc2C1 (stereo not given) | -5.94% (inactive) | -14.5% |  |  |
| OC(CN1CCN(Cc2ccccc2)CC1)c1ccc(F)cc1 (stereo not given) | 2.63% (inactive) | 22.1% |  |  |
| Cc1cc(C)cc(NC(=O)/C=C/c2ccc([N+](=O)[O-])s2)c1 | -0.708% (inactive) | -13.6% |  |  |

| SMILES | lipid storage change, negative = inhibition | cell number change | outcome | Potency |
| --- | --- | --- | --- | --- |
| O=C1c2ccccc2C(=O)N1Cc1ccccc1F |  | 22.2% |  | 29.1 µM (active) |
| COc1cccc(CNC(=O)C2CCN(S(=O)(=O)N3CCC4(CC3)OCCO4)CC2)c1 | 22.2% (inactive) | 8.33% |  |  |
| O=C1/C(=C\c2cccnc2)CN(Cc2ccccc2)C/C1=C\c1cccnc1 |  | -26.3% |  | 2.31 µM (active) |
| Cc1ccc(S(=O)(=O)N2CCN(C(=O)COC(=O)Cc3ccc(F)cc3)CC2)c(C)c1 | 3.61% (inactive) | -6.09% |  |  |
| CCN(CC)S(=O)(=O)c1cc(C(=O)Nc2cccnc2Cl)ccc1Cl |  |  | inactive |  |
| N#CC(C(=O)NC1CCCCC1)=C1CCCCC1 | 0.277% (inactive) | 0.427% |  |  |
| NC(=O)c1ccc(Oc2ccc(Cl)cc2)c([N+](=O)[O-])c1 | -2.44% (inactive) | 18.1% |  |  |
| COc1ccc(/C=C2/SC(=O)N(CCNC(=O)C3CCCN3C(=O)c3cccs3)C2=O)cc1 (stereo not given) |  | -3.84% |  | 20.6 µM (active) |
| O=C(NCc1ccccc1F)c1ccc(S(=O)(=O)N2CCCCCC2)cc1 |  | 11.4% |  | 18.4 µM (active) |
| CC(=O)C1=C(O)C(=O)N(CCO)C1c1ccccc1 (stereo not given) | -9.46% (inactive) | 1.42% |  |  |
| CC(=O)c1ccc(NC(=O)/C(=C\c2cccs2)NC(=O)c2ccco2)cc1 | -8.78% (inactive) | 17% |  |  |
| COc1ccc(N2CCN(c3nc(Cl)nc(N4CCOCC4)n3)CC2)cc1 | 1.09% (inactive) | -11.2% |  |  |
| Cn1ccnc1SCC(=O)c1ccc(Cl)cc1 | 0.461% (inactive) | 1.94% |  |  |
| CCc1c(O)nc(SCC(=O)Nc2ccccc2OC)n(-c2ccccc2C)c1=O |  |  | inactive |  |
| CCCCc1nnc(NC(=O)C(C)Sc2nc(O)c(Cc3ccccc3)c(=O)[nH]2)s1 (stereo not given) | -12.5% (inactive) | -6.85% |  |  |
| CC(OC(=O)C1CC(=O)N(Cc2ccco2)C1)C(=O)Nc1ccc(F)cc1Cl (stereo not given) | -1.45% (inactive) | -0.141% |  |  |
| Cc1nc(N)nc(Nc2ccc(Cl)cc2)c1Br |  | 17.2% | inactive |  |
| CCCCCCCCCCCCOC(=O)C[N+](C)(C)C | -4.89% (inactive) | -12.3% |  |  |
| Cc1[nH]c2ccccc2c1SCC(=O)N1CCC(C)CC1 | -7.23% (inactive) | -5.95% |  |  |
| CCn1cc(C(=O)NCC(OC)OC)c(=O)c2cc(S(=O)(=O)N3CCOCC3)ccc21 | 11.9% (inactive) |  |  |  |
| CCCCc1c(O)nc(SCC(=O)Nc2cccc3ccccc23)n(-c2ccccc2OC)c1=O |  | 14.5% |  | 20.6 µM (active) |
| C=CCC1(N(C(C)=O)c2ccccc2C)CCCCC1 | -2.14% (inactive) | -21.1% |  |  |
| COc1ccc(/C=C/C(=O)NCCc2nc3ccccc3[nH]2)cc1 | -0.312% (inactive) | -8.48% |  |  |
